Source: PubChem BioAssay (several laboratories)
The list is not random: actives were taken first. Their share in the collection is about 2.1%.
GalR3 antag – GalR3 antagonists in HEK293 cells, primary screen, cell-based, fluorescence readout; AID 651719, 2012; HEK293 GalR3-CNG cAMP membrane potential fluorescence; galR3 body fused to GalR1 C-terminus; inhibition, % at 3 µM; hit rate 0.44% among 360,000; Galanin receptor type 3 (Homo sapiens), O60755;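 active = inhibition above the screen-wide average plus 3 SD, cut at about 13% in these data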;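 also: forskolin and galanin both at EC90 stimulate the cells; cAMP rise reported by CNG channel membrane potential dye signal; 0% = forskolin plus galanin with DMSO and 100% = forskolin alone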
Target sequence (O60755 1-299 limits assumed): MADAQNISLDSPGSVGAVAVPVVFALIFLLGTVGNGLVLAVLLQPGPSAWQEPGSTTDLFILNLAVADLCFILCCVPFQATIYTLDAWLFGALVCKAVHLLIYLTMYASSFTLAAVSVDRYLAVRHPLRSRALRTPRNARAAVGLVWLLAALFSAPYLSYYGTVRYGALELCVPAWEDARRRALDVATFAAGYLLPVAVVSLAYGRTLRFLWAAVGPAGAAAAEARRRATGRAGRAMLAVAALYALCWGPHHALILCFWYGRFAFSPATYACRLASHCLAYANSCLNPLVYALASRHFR
Gli-Sufu block – Gli-Sufu pathway antagonists, primary screen, luciferase luminescence, Sufu-KO-LIGHT cells, uHTS. Sufu-KO-LIGHT fibroblasts, Gli luciferase reporter luminescence. AID 588413, 2011. hit rate 0.74% among 340,000. inhibition, % at 5 µM;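 active = inhibition above about 55%, limit read from the data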;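 also: 0% = DMSO-treated cells and 100% = wells with medium but no cells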
aDG glyco act – activators of alpha-DG glycosylation, primary screen, uHTS, Pro5-aDG cells, AlphaScreen; alpha-DG glycosylation AlphaScreen (IIH6); 0% Pro5, 100% B10-LARGE cell signal; activation, % at 10 µM; hit rate 0.22% among 360,000;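 active = activation of at least 8% versus controls, or a plate z-score of at least 8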;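 also: Pro5 are CHO cells carrying HIG-tagged alpha-DG that lacks glycosylation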
HIV Env fusion – inhibitors of HIV-1 Env-driven cell-cell fusion, primary screen, HeLa-JRFL effector, CEM21 target cells, luciferase; inhibition, % at 12.3 µM; hit rate 1.1% among 360,000; AID 651610, 2012;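 active = mean replicate inhibition score of at least 50 and every replicate individually at or above 50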;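 also: 0% = plate neutral controls and 100% = maraviroc near 300 nM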
COUP-TFII inh – NR2F2 transcriptional activity inhibitors, primary screen, cell-based, luciferase reporter, HEK293T, luminescence | AID 686940, 2013 | inhibition, % at 8.6 µM | hit rate 0.7% among 370,000 | COUP transcription factor 2 (Homo sapiens), P24468 | HEK293T NGFI-A luciferase reporter;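 active = inhibition above a per-plate cutoff, mean inhibition of test wells between control levels plus 3 SD, cut at about 38% in these data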;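 also: cells cotransfected with COUP-TFII expression vector driving the NGFI-A reporter; 0% = median of COUP-TF2 test wells and 100% = reporter-only cells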
Target sequence (P24468 whole entry, looked up): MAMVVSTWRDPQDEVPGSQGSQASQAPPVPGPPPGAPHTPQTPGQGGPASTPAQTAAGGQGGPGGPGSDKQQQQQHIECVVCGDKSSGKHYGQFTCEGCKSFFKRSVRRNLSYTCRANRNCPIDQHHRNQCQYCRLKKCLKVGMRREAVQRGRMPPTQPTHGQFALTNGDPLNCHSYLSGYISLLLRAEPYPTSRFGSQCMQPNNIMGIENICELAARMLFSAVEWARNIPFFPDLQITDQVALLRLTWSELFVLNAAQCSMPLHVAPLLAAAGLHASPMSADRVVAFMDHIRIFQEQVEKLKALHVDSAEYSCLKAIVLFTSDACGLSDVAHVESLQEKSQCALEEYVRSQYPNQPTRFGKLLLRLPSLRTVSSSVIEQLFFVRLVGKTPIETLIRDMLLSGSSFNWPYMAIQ
Numbers without * were called inactive; nt = no result given; [ ] = another dose, or the depositor's remark.

SMILES	GalR3 antag	Gli-Sufu block	aDG glyco act	HIV Env fusion	COUP-TFII inh
CO[C@H]1CN(C)C(=O)c2ccc(NC(=O)C3CCC3)cc2OC[C@H](C)N(CC2CCCCC2)C[C@@H]1C	-1.6	nt	-0.2	91.9*[16.7 µM]	15.7
C[C@@H]1CN([C@H](C)CO)C(=O)c2cc(NC(=O)c3ccccc3)ccc2O[C@@H](C)CCCCO[C@H]1CN(C)Cc1ccc(C(F)(F)F)cc1	nt	nt	nt	68.6*[16.7 µM]	nt
COc1ccc(NS(=O)(=O)c2cccc(C(=O)NNC(=O)CNC(=O)c3ccc(C)cc3)c2)cc1	-3.7	-8.1	0.0	67.6*	-2.7
COc1cccc(-c2cn(CC[C@H]3CC[C@@H](NC(=O)CC4CC4)[C@H](CO)O3)nn2)c1	nt	nt	nt	4.6[16.7 µM]	nt
Cc1cc(/C=C2/SC(=S)N(c3cccc(C(F)(F)F)c3)C2=O)c(C)n1-c1cccnc1	nt	70.9*	2.3	nt	nt
COc1ccc(C(=O)Nc2ccc(OCC(F)(F)C(F)F)c(C(F)(F)F)c2)cc1OC	-5.2	2.6	2.9	nt	0.2
CN1C(=O)c2cc(NC(=O)C3CCOCC3)ccc2OC[C@H]2O[C@H](CC(=O)NC3CCCC3)CC[C@H]21	nt	nt	nt	-9.8[16.7 µM]	nt
COc1cccc(NC(=O)Nc2ccc3c(c2)C(=O)N(C)C[C@@H](OC)[C@@H](C)CN(C)[C@@H](C)CO3)c1	nt	nt	nt	-13.2[16.7 µM]	nt
CCOC(=O)Cn1nnnc1CN(CCc1ccccc1)Cc1cc2cc(CC)ccc2[nH]c1=O	-5.3	-5.6	0.2	119.0*	11.3
C/C(=N\NC(=O)c1ccc(Cl)cc1)c1ccccn1	-12.2	79.7*	-0.4	-25.9	-2.3
COc1ccc(NC(=O)N(C)C[C@@H]2Oc3ncc(C#C[C@H](C)O)cc3C(=O)N([C@@H](C)CO)C[C@@H]2C)cc1	nt	nt	nt	-10.1[16.7 µM]	nt
COCC(=O)N(C)C[C@H]1Oc2ncc(Br)cc2C(=O)N([C@H](C)CO)C[C@H]1C	nt	nt	nt	79.9*[16.7 µM]	nt
CCC(=O)NC(=S)Nc1cccc(Cl)c1N1CCCCC1	-4.0	5.3	0.2	73.3*	17.3
CN(C)CCNC(=O)c1ccc(Sc2ccc(Br)cc2)c([N+](=O)[O-])c1	-3.9	13.5	3.6*	20.1	20.0
O=C(CSc1ncccn1)Nc1cccc(S(=O)(=O)N2CCOCC2)c1	-0.6	5.5	-0.1	nt	3.4
Cc1noc(C)c1NC(=O)Nc1cccc2c1O[C@H](CN(C)S(=O)(=O)c1ccccc1)[C@@H](C)CN([C@@H](C)CO)C2=O	nt	nt	nt	-17.4[16.7 µM]	nt
C[C@@H]1CN([C@H](C)CO)C(=O)c2cc(NC(=O)Cc3cn(C)c4ccccc34)ccc2O[C@H]1CN(C)S(=O)(=O)c1ccc(Cl)cc1	nt	nt	nt	-1.6[16.7 µM]	nt
CCOC(=O)N1CCN(c2ncnc3c2[nH]c2ccc(OC)cc23)CC1	-3.6	44.8	0.8	1.7	-7.3
C[C@H](CO)N1C[C@H](C)[C@@H](CN(C)CC2CC2)Oc2ccc(NS(C)(=O)=O)cc2CC1=O	nt	nt	nt	57.6*[16.7 µM]	nt
CC1CN(c2nc3ccccc3nc2SCC(=O)Nc2cccc(C(F)(F)F)c2)CC(C)O1 (stereo not given)	-0.7	5.4	0.9	63.9*	-0.4
Cc1ccccc1[C@H](NC1c2ccccc2C=Cc2ccccc21)P(=O)(c1ccccc1)c1ccccc1	-8.5	nt	-0.3	86.2*	12.7
COc1ccc2c3c([nH]c2c1)[C@H](CO)N(C(=O)Nc1ccc(F)cc1)CC31CN(S(=O)(=O)c2cccc(C)c2)C1	nt	nt	nt	-49.1[16.7 µM]	nt
COc1ccccc1S(=O)(=O)N[C@H]1C=C[C@@H](CC(=O)NCc2cc(F)cc(F)c2)O[C@@H]1CO	nt	nt	nt	11.9[16.7 µM]	nt
C[C@H]1CN([C@@H](C)CO)S(=O)(=O)c2ccc(-c3ccccc3)cc2O[C@@H]1CN(C)C	nt	nt	nt	-5.2[16.7 µM]	nt
COc1ccc(CN(C)C[C@@H]2Oc3ccc(NC(=O)Nc4ccc5c(c4)OCO5)cc3C(=O)N([C@H](C)CO)C[C@H]2C)cc1	nt	nt	nt	-12.0[16.7 µM]	nt
SMILES	GalR3 antag	Gli-Sufu block	aDG glyco act	HIV Env fusion	COUP-TFII inh
CN(C)C(=O)c1cccc(-c2ccc([C@H]3[C@@H](C#N)N(C(=O)C4CCC4)[C@@H]3CO)cc2)c1	nt	nt	nt	-6.3[16.7 µM]	nt
C[C@@H]1CCCCO[C@@H](CN(C)C)[C@H](C)CN([C@@H](C)CO)C(=O)c2cc(NS(=O)(=O)c3cn(C)cn3)ccc2O1	nt	nt	nt	8.7[16.7 µM]	nt
COC(=O)[C@@]1(Cc2ccc(F)cc2)[C@H]2c3cc(C(=O)N(C)C)n(CCO)c3C[C@H]2CN1C(=O)c1ccccc1	-6.5	nt	0.1	80.3*	7.9
O=C(CSc1nc(O)cc(=O)n1-c1ccccc1)Nc1nc2ccccc2s1	-3.9	2.3	-0.1	66.6*	2.4
COC(=O)C1=C(C(=O)OC)[C@]2([C@H]3CCCCN[C@@H](Cc4ccccc4)C(=O)N3Cc3ccccc3)C=C[C@H]1O2	-6.4	10.3	-0.2	65.2*	12.7
Cc1ccccc1-c1cnc2c(c1)C(=O)N([C@H](C)CO)C[C@@H](C)[C@H](CN(C)C(=O)CC1CC1)O2	nt	nt	nt	-25.3[16.7 µM]	nt
Brc1ccc(C2=CC(c3cccs3)n3ncnc3N2)cc1 (stereo not given)	-2.8	98.2*	0.4	11.0	3.7
COc1cccc2c1C(=N)c1c(O)c3c(c(O)c1C2=O)CC(O)(C(C)=O)CC3OC1CC(N)C(O)C(C)O1 (stereo not given)	nt	75.5*	-0.9	nt	nt
COc1ccc(C(=O)/C(C#N)=N/Nc2ccccc2[N+](=O)[O-])cc1	-3.7	-5.7	-0.5	27.6	9.9
CNC[C@H]1Oc2ncc(C#CC3CCCC3)cc2C(=O)N([C@@H](C)CO)C[C@H]1C	nt	nt	nt	5.5[16.7 µM]	nt
CCCCCC(=O)N/N=C(\C)c1ccccn1	-5.0	-7.8	0.8	17.1	4.5
N#C/C(=C\c1ccccc1)C(=O)Nc1cccnc1	-6.8	-3.7	-0.1	13.8	6.7
O=C(N[C@H](c1cccc(Br)c1)[C@@H]1CCCC=C1c1ccccc1)C(F)(F)F	-8.0	nt	nt	67.0*	13.6
CCN(CC)c1ccc(C(=O)NNC(=O)CCNC(=O)c2ccccc2)cc1	-3.2	nt	-0.2	nt	-4.8
CCN1C(=O)[C@H]2[C@@H](c3ccc(C)cc3)N3C(=O)N(c4ccc(C(F)(F)F)cc4)C(=O)[C@@]3(CC(C)C)[C@H]2C1=O	-6.9	3.0	0.5	114.9*	6.5
COc1ccc(-c2noc(CCC(=O)Nc3cccnc3)n2)cc1	3.2	-1.9	0.1	-8.6	0.8
O=C([C@H]1O[C@@H](n2ccc(=O)[nH]c2=O)[C@H](O)[C@@H]1O)N1CCN(Cc2ccccn2)CC1	-4.6	nt	0.1	57.2*	-11.3
CC1(C)CC(=O)C2=C(C1)N(c1ccc(F)cc1)C(=O)CC2c1ccsc1 (stereo not given)	4.3	0.3	2.1	20.7	-16.0
COc1cccc(NC(=O)c2cccc(OC)c2OC)c1	8.4	-62.4	0.1	-158.5	-51.1
